# Experimental data from ChEMBL document CHEMBL3988442, “University of Dundee, Small-Polar-MMV Screening Library” (2021).
# Out of some 69,000 compounds screened, about 950 (1.4%) showed an effect of 50% or more. The sample holds strong results, similar compounds and a random draw of the others, so the mix is not that of the screen.
# System: Mycobacterium tuberculosis
# Experiment: Cornell M. t heat shock assay; further: in the data most compounds retested in dose-response had high values
# Assay type: functional, organism-based
# Design: dose or concentration left out as unconfirmed
row,SMILES,Percent Effect
1,COCCC(=O)N1CC2(CCN(Cc3ccccc3Cl)CC2)C1.O=C(O)C(F)(F)F,12.96%
2,CCn1c(CN(C)Cc2csc(C)n2)nc2cc(F)ccc21,69.38%
3,COc1ccccc1[C@@H]1CN(Cc2ccc3nsnc3c2)C[C@H]1C(=O)O,-17.79%
4,O=C(O)C(F)(F)F.O=C([C@@H]1C[C@@H]2CCN(Cc3ccoc3)C[C@H]2O1)N1CCCC1,5.199%
5,CC(C)Nc1ccnc(N2Cc3cnc(C(C)(C)C)nc3C2)n1,52.72%
6,COc1ccc(-c2cc(C3CCNCC3)ccn2)cc1.Cl,-16.31%
7,CC(=O)N1CCO[C@@H]2CN(S(=O)(=O)c3cccnc3)C[C@@H]2C1.O=C(O)C(F)(F)F,22.17%
8,CCC1COCCN1C(=O)NCc1nccn1Cc1ccccc1 (stereo not given),-21.62%
9,COc1cccc(OC)c1CNC(Cc1ccsc1)c1ccc(C)cn1 (stereo not given),103.5%
10,N#Cc1cccc(CN2C(=O)C3(CCNCC3)Nc3ccccc32)c1,-29.61%
11,c1ccc(-c2cc(CN3C[C@@H]4CC[C@H](C3)N(CC3CC3)C4)on2)cc1,99.84%
12,O=C(CN1CCCC(Cn2cncn2)C1)Nc1cccnc1 (stereo not given),9.071%
13,CC(C)(C)c1ccc(OCC(=O)O)c(CN2C[C@H]3C[C@H](O)C[C@H]3C2)c1,-6.021%
14,CS(=O)(=O)NC[C@H]1OC[C@H]2CN(Cc3ccsc3)CC[C@H]21.O=C(O)C(F)(F)F,-31.27%
15,CC(C)N(CCNc1nc(C2CCCC2)nc2c1cnn2C)C(C)C,102.6%
16,CC1(c2ccccc2)CCCN(Cc2nnc(-c3cccnc3)o2)C1 (stereo not given),31.3%
17,CN(C)c1ncnc2c1CCN(CC1CCOC1)CC2.O=C(O)C(F)(F)F (stereo not given),-1.073%
18,CCNC(=O)Nc1ccc2c(ccn2CC(=O)N(CC)CC)c1,47.91%
19,O=C(c1ccco1)N1CCc2ncnc(NCc3ccccn3)c2CC1,44.89%
20,Cc1cc(C2CCCN2Cc2cccc(C(=O)Nc3nccs3)c2)no1 (stereo not given),-4.082%

row,SMILES,Percent Effect
1,CCN1Cc2cc(F)ccc2N(C(=O)C2CCC2)CCC1=O,57.03%
2,O=c1oc2ccccc2n1CCCN1CCCC1c1ccc(O)cc1 (stereo not given),-35.87%
3,COCCn1cncc1CN1CCCC(C(=O)Cc2ccccc2)C1 (stereo not given),2.668%
4,Cc1nc[nH]c1CN(Cc1ccccc1F)C1CC(C)(C)NC(C)(C)C1.O=C(O)CC(O)(CC(=O)O)C(=O)O,-2.69%
5,CC(CNS(N)(=O)=O)Oc1cccc(Cl)c1 (stereo not given),-31.66%
6,Cc1noc(C)c1CN1CCCC2(CCN(CC3CCCC3)C2)C1.O=C(O)C(F)(F)F (stereo not given),-3.039%
7,CN(C)C(=O)COC[C@]12COC[C@H]1CN(C1CCCC1)C2.O=C(O)C(F)(F)F,33.3%
8,NC(=O)Cn1c(SCc2noc(-c3ccsc3)n2)nnc1C1CC1,-1.649%
9,COc1ccc(CN(Cc2cncn2C)CC2CCCO2)cc1.O=C(O)CC(O)(CC(=O)O)C(=O)O (stereo not given),1.542%
10,CN(C)Cc1cc(=O)n2c(n1)CN(S(=O)(=O)C1CC1)CCC2.O=C(O)C(F)(F)F,14.69%
11,Cc1cccc(Nc2cc(C)nc(C3CCN(C(C)C)C3)n2)n1.O=CO (stereo not given),-16.48%
12,Cc1c(CN2CCc3nc4sccc4c(=O)n3CC2)cnn1C.Cl,-11.07%
13,CN(C)CCOCc1cncc2c1CCN(C1CCOCC1)C2.O=C(O)C(F)(F)F.O=C(O)C(F)(F)F.O=C(O)C(F)(F)F,38.62%
14,Cn1cc2c(n1)C(CNCc1ccco1)OCC2.O=C(O)C(F)(F)F.O=C(O)C(F)(F)F (stereo not given),-43.95%
15,CS(=O)(=O)N[C@@H]1CN(C(=O)c2cc3ccccc3s2)C[C@H]1O,101.8%
16,O=C(NCc1ccco1)Nc1cccc(S(=O)(=O)C(F)F)c1,31.42%
17,COc1ccc(NC(=O)C2OC(c3cccs3)=NN2C(C)=O)cc1OC (stereo not given),54.99%
18,CC1=C(C#N)C(=O)N(C)C(=O)/C1=C\C1=Cc2ccccc2OC1,-26.04%
19,Cn1c2c(ccc1=O)CCN(Cc1ccoc1)CC2.O=C(O)C(F)(F)F,-16.65%
20,CCOCc1cnc2n1CCN(C(=O)c1ccoc1C)C2C (stereo not given),26.88%

row,SMILES,Percent Effect
1,Cc1ccsc1C(=O)N1CC2CC1(C(=O)NCC1CC1)C2,-11.04%
2,CCC(=O)N1C[C@@H]2CCN(c3cnccn3)C[C@@H]2C1.O=C(O)C(F)(F)F,-28.75%
3,CC(=O)NCc1noc2c1CN(Cc1cccs1)CC2,18.13%
4,N#Cc1cccc(CN2Cc3nccn3CC(COCC3CC3)C2)c1.O=C(O)C(F)(F)F (stereo not given),-23.01%
5,Cc1ccc(C(CCNCCN(C)C)C2CCOC(C)(C)C2)cc1.O=C(O)C(=O)O (stereo not given),1.762%
6,Cc1cnc(C(=O)N2CCC3(CCN3Cc3ccc(F)cc3)C2)cn1.O=C(O)C(F)(F)F (stereo not given),-3.427%
7,Fc1cccc(Cl)c1CNCc1ccccn1,50.99%
8,CN(C)[C@@H]1CCN(C(=O)CC2CC2)[C@H]1Cc1cnn(C)c1.O=C(O)C(F)(F)F,1.412%
9,O=C(O)C(F)(F)F.O=C1CCC2(CCN(Cc3ccc(F)cc3)CC2)N1Cc1ccccc1,1.967%
10,CC(C)N(C)Cc1cnc2n1CCN(S(=O)(=O)c1ccccc1)C2.O=C(O)C(F)(F)F,-26.7%
11,O=C1NCCCCC1NC(=O)N1CCCc2cc(F)ccc21 (stereo not given),-1.562%
12,CCCNC(=O)NC(=O)CNC(C)(C)c1ccc2c(c1)OCCO2,99.39%
13,CCCC(=O)N1C[C@@H]2CCN(c3cnccn3)C[C@@H]2C1.O=C(O)C(F)(F)F,-8.378%
14,CN(C)c1ccnc(C2CCCN2)n1.Cl (stereo not given),-9.101%
15,CSCC[C@@H](CO)Nc1ccc(-c2nc(-c3ccccc3F)no2)cn1,-33.46%
16,Cc1ccc(N2CCN(C(=O)CN3C[C@@H]4CC[C@H]3C4)CC2=O)cc1,-8.228%
17,CC(=O)N1N=C(c2ccccc2)OC1C(=O)NCCN(C(C)C)C(C)C (stereo not given),73.05%
18,Cc1nc2ccccc2nc1CN1CCCC1Cn1cccn1 (stereo not given),61.51%
19,Cc1ccccc1C(C)NC(=O)Cc1c(C)nc2cc(=O)[nH]n2c1C (stereo not given),33.63%
20,O=C(CN1CCOC(Cn2cccn2)C1)NCc1cccs1 (stereo not given),-0.5047%
